Source: PubChem BioAssay (Tox21)
Results filed as inconclusive are left out. Active and inactive are the calls of the source. Unless noted, the call rests on the fitted dose curve; in most records, active means well fitted curve in the direction sought with a large enough effect in the repeat runs; inconclusive means weak or mixed curves; inactive means no such curve, though single readings can be large; an effect the other way counts as inactive or inconclusive.

Tests used:
[1] = biological target: Thyrotropin receptor (Homo sapiens) (UniProt P16473); assay: qHTS assay to identify small molecule agonists of the thyroid stimulating hormone receptor (TSHR) signaling pathway (AID 1224843; calls by dose curve; further: nearly all actives have a fitted effect of over 45% in size)
Sequence of Thyrotropin receptor (Homo sapiens) (P16473 whole entry, looked up): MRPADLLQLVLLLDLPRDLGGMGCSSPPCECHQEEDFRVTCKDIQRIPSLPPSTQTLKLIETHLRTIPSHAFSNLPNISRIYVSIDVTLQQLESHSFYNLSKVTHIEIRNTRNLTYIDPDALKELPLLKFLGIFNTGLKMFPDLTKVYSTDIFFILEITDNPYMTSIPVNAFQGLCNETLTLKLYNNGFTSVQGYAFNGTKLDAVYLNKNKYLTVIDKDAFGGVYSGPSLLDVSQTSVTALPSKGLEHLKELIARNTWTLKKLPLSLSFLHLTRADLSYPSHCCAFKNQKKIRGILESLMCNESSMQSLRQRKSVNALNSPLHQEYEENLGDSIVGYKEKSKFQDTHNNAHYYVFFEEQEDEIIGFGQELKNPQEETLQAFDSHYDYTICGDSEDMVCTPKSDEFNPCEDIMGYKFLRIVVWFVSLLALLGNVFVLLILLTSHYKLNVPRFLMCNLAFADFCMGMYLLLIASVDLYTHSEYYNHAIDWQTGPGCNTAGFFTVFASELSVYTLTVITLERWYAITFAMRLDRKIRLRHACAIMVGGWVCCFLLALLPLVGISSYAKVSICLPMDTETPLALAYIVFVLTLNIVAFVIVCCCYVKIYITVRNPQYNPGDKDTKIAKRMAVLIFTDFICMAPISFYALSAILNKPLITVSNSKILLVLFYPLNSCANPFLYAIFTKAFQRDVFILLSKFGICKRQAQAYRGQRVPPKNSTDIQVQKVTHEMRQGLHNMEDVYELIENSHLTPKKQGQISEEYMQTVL
Summary of the method: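 Steps: seed 800 TSHR-HEK293 cells per well; add test compound and hold 30 min at ambient temperature; dispense cAMP-d2 then anti-cAMP cryptate; incubate 1 h at ambient; measure fluorescence intensity.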

[2] = qHTS assay to identify small molecule agonists of the hypoxia (HIF-1) signaling pathway (AID 1224846; active means well fitted activation curve with a large enough effect in the signal ratio in the repeat runs, not every such curve was filed as active; the % refers to the signal ratio)
Summary of the method: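 Hypoxia-pathway activation was scored as increased beta-lactamase from an HRE-controlled reporter in ME-180 cells; plated at 2,000 cells per well with 0.5% dialyzed FBS, they were exposed 17 hrs to compounds and then given CCF4-AM.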

[3] = qHTS assay to identify small molecule agonists of H2AX - cell viability counter screen (AID 1224847; calls by dose curve; further: top concentration of the series differs between compounds; nearly all actives have a fitted effect of over 30% in size)
Summary of the method: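 Cytotoxicity counter screen in wild-type CHO-K1 cells: a 3 hr compound treatment at 37C across 15 concentrations, followed by CellTiter-Glo luminescence to gauge viable cells.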

[4] = qHTS assay to identify small molecule antagonists of the estrogen related receptor (ERR) signaling pathway from Tox21 library (AID 1224848); further: nearly all actives have a fitted effect of over 50% in size
Summary of the method: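 Luminescent reporter read-out (ONE-Glo) from NTP's ERR cell line after 18 h treatment at 37 C with DMSO-dissolved Tox21 compounds; cells pre-plated 6 h beforehand at 2,000 per well.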

[5] = qHTS assay to identify small molecule agonists of the estrogen related receptor (ERR) signaling pathway from Tox21 library (AID 1224849; calls by dose curve; further: nearly all actives have a fitted effect of over 15% in size); settings: ERR reporter cell line, ONE-Glo luciferase, 18 h; at 92.4 µM (top of the series) unless noted
Summary of the method: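 Six hours post-seeding at 37 C/5% CO2, ERR cells receive DMSO-solubilised compounds; after 18 h at 37 C, ONE-Glo reagent is applied and luminescence recorded.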

[6] = qHTS RealTime-Glo MT Cell Viability Assay in HEK293 cells - 32 hour (AID 1224868); further: top concentration of the series differs between compounds; nearly all actives have a fitted effect of over 50% in size
Summary of the method: (§1)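 Assay medium contained NanoLuc luciferase plus cell-permeant prosubstrate, added with HEK293 cells at 600 cells/well. After 5 h at 37 C/5% CO2 compounds were added; plates stayed at 37 C for 40 h with serial luminescence reads.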

[7] = A CellTox Green Cytotoxicity Assay to monitor cytotoxicity in HEK293 cells - 0 hour (AID 1224869); further: nearly all actives have a fitted effect of over 50% in size
Summary of the method: (§2)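 Seeding of HEK293 cells together with cytotoxicity dye preceded a 5 h incubation at 37 C/5% CO2. Test compounds in DMSO were then added and fluorescence monitored across 40 h.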

[8] = A CellTox Green Cytotoxicity Assay to monitor cytotoxicity in HEK293 cells - 40 hour (AID 1224871); further: nearly all actives have a fitted effect of over 45% in size
Summary of the method: as §2

[9] = qHTS RealTime-Glo MT Cell Viability Assay in HEK293 cells - 16 hour (AID 1224872); further: top concentration of the series differs between compounds; nearly all actives have a fitted effect of over 50% in size
Summary of the method: as §1

[10] = qHTS RealTime-Glo MT Cell Viability Assay in HepG2 cells - 8 hour (AID 1224873); further: nearly all actives have a fitted effect of over 55% in size
Summary of the method: (§3)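 HepG2 cells (600/well) mixed with RealTime-Glo MT reagent, settled 5 h at 37 C/5% CO2 before compound addition. Nonlytic NanoLuc luminescence from viable-cell prosubstrate reduction read repeatedly during 40 h treatment at 37 C.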

[11] = qHTS RealTime-Glo MT Cell Viability Assay in HEK293 cells - 40 hour (AID 1224874); settings: RealTime-Glo luminescence; max response: active compounds read low; further: nearly all actives have a fitted effect of over 50% in size
Summary of the method: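 Tox21 screen in HEK293 using RealTime-Glo MT chemistry, with cells and reagent co-dispensed. Luminescence proportional to viable cell number was captured at intervals during 40 h compound exposure at 37 C.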

[12] = A CellTox Green Cytotoxicity Assay to monitor cytotoxicity in HEK293 cells - 24 hour (AID 1224875); further: nearly all actives have a fitted effect of over 45% in size
Summary of the method: as §2

[13] = A CellTox Green Cytotoxicity Assay to monitor cytotoxicity in HepG2 cells - 16 hour (AID 1224876); further: nearly all actives have a fitted effect of over 45% in size
Summary of the method: (§4)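 Nonlytic assay: viable cells exclude the dye, so fluorescence scales with cell death. HepG2 at 600 cells/well, compounds added after 5 h, signal read across 40 h.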

[14] = A CellTox Green Cytotoxicity Assay to monitor cytotoxicity in HepG2 cells - 24 hour (AID 1224878); further: nearly all actives have a fitted effect of over 45% in size
Summary of the method: as §4

[15] = A CellTox Green Cytotoxicity Assay to monitor cytotoxicity in HepG2 cells - 40 hour (AID 1224879); further: nearly all actives have a fitted effect of over 40% in size
Summary of the method: as §4

[16] = qHTS assay to identify small molecule agonists of H2AX (AID 1224845; active means well fitted activation curve with a large enough effect in the signal ratio in the repeat runs, not every such curve was filed as active; the % refers to the signal ratio)
Summary of the method: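 Wild-type CHO-K1 cells, plated overnight, exposed 3hr at 37C to 15 concentrations (0.76% DMSO final). Lysed, then HTRF anti-pH2AX (S139) cryptate and anti-H2AX-d2 antibodies, 24 hr room temperature; 665/620 nm emission read.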

[17] = qHTS RealTime-Glo MT Cell Viability Assay in HepG2 cells - 24 hour (AID 1224867); further: nearly all actives have a fitted effect of over 50% in size
Summary of the method: (§5)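 qHTS, HepG2, 600 cells/well, RealTime-Glo (NanoLuc + prosubstrate) added with cells; 5 h preincubation; DMSO compound addition; 37 C; luminescence at 0/8/16/24/32/40 h.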

[18] = qHTS RealTime-Glo MT Cell Viability Assay in HepG2 cells - 40 hour (AID 1224870); further: nearly all actives have a fitted effect of over 50% in size
Summary of the method: as §3

[19] = qHTS RealTime-Glo MT Cell Viability Assay in HepG2 cells - 32 hour (AID 1224877); further: nearly all actives have a fitted effect of over 55% in size
Summary of the method: as §5
On the % scale 0 is the no-effect control and ±100 the full control effect.

CN(C)c1ccc(C=O)cc1
inactive: Potency [1] | outcome [2] | Potency [3] | Potency [4] | activity change, positive = activation [5] 0.183% | Potency [6] | outcome [7] | Potency [8] | Potency [9] | outcome [10] | max response [11] 14.8% | outcome [12] | outcome [13] | outcome [14] | Potency [15]

CC(=O)Nc1cccc(C)c1
inactive: Potency [1] | outcome [16] | outcome [2] | outcome [17] | outcome [7] | outcome [18] | Potency [8] | outcome [10] | outcome [12] | outcome [13] | outcome [14] | Potency [15]

COc1ccc(C2CNC(=O)C2)cc1OC1CCCC1 (centres undefined)
inactive: Potency [1] | Potency [3] | Potency [4] | activity change, positive = activation [5] -4.57% [at 42.5 µM] | outcome [17] | Potency [6] | outcome [7] | outcome [18] | Potency [8] | Potency [9] | outcome [10] | max response [11] -17.5% | outcome [12] | outcome [13] | outcome [19] | Potency [15]

CCCCOC(=O)c1ccccc1
inactive: Potency [1] | outcome [16] | outcome [2] | Potency [3] | Potency [4] | activity change, positive = activation [5] 1.54% | outcome [17] | Potency [6] | outcome [7] | Potency [8] | Potency [9] | outcome [10] | max response [11] 4.16% | outcome [12] | outcome [13] | outcome [19] | outcome [14] | Potency [15]

CC(=O)c1sc(C)nc1C
inactive: Potency [1] | outcome [16] | outcome [2] | Potency [3] | Potency [4] | activity change, positive = activation [5] -11% | Potency [6] | outcome [7] | outcome [18] | Potency [8] | Potency [9] | outcome [10] | max response [11] -23.3% | outcome [12] | outcome [14] | Potency [15]

C[Si](C)=O
inactive: activation [1] 1.85% [at 8.39 µM] | activation (H2AX phosphorylation) [16] -1.6% [at 14 µM] | activation [2] -1.19% [at 7.01 µM] | activity change, negative = cytotoxicity [3] -6.59% [at 14 µM] | activity, negative = inhibition [4] 1.05% [at 8.39 µM] | activity change, positive = activation [5] 0.654% [at 8.39 µM] | activity change, negative = cytotoxicity [17] 0.943% [at 6.97 µM] | activity change, negative = cytotoxic [6] 1.65% [at 6.97 µM] | cytotoxicity [7] 2.11% [at 6.97 µM] | cytotoxicity increase [8] 12.6% [at 6.97 µM] | activity change, negative = cytotoxicity [9] 2.27% [at 6.97 µM] | viability change, negative = cytotoxic [10] 1.52% [at 6.97 µM] | max response [11] 0.522% | activity change [12] 9.97% [at 6.97 µM] | cytotoxicity increase [13] -6.23% [at 6.97 µM] | activity change, negative = cytotoxic [19] 0.305% [at 6.97 µM] | cytotoxicity [14] -4.98% [at 6.97 µM] | cytotoxicity increase [15] -11.7% [at 6.97 µM]

CCCC(=O)C(C)=O
inactive: Potency [1] | outcome [16] | outcome [2] | Potency [4] | activity change, positive = activation [5] 7.37% | outcome [17] | Potency [6] | outcome [7] | outcome [18] | Potency [8] | Potency [9] | outcome [10] | max response [11] -1.51% | outcome [12] | outcome [13] | outcome [14] | Potency [15]

CC(C)CCCC(C)(C)O
inactive: Potency [1] | outcome [16] | outcome [2] | outcome [17] | Potency [6] | outcome [7] | outcome [18] | Potency [8] | Potency [9] | outcome [10] | max response [11] -4.36% | outcome [12] | outcome [13] | outcome [19] | outcome [14] | Potency [15]

CCCCCCCCSCC
inactive: Potency [1] | outcome [16] | outcome [2] | Potency [4] | activity change, positive = activation [5] 4.95% | outcome [17] | Potency [6] | outcome [7] | Potency [9] | outcome [10] | max response [11] 7.92% | outcome [13] | outcome [14] | Potency [15]

NNc1nnc(NN)c2ccccc12
inactive: Potency [1] | outcome [16] | outcome [2] | Potency [3] | outcome [17] | Potency [6] | outcome [7] | outcome [18] | Potency [9] | outcome [10] | max response [11] 0.221% | outcome [12] | outcome [13] | outcome [19] | outcome [14] | Potency [15]

N[C@@H](CCC(=O)N[C@@H](CS)C(=O)NCC(=O)O)C(=O)O
inactive: activation [1] 2.71% [at 19 µM] | activation (H2AX phosphorylation) [16] -1.53% [at 31.6 µM] | activation [2] -0.104% [at 15.8 µM] | activity change, negative = cytotoxicity [3] 0.69% [at 31.6 µM] | activity change, negative = cytotoxicity [17] 0.707% [at 15.8 µM] | activity change, negative = cytotoxic [6] 7.09% [at 15.8 µM] | cytotoxicity [7] 0.542% [at 15.8 µM] | activity change, negative = cytotoxic [18] -0.349% [at 15.8 µM] | activity change, negative = cytotoxicity [9] 9.65% [at 15.8 µM] | viability change, negative = cytotoxic [10] -0.362% [at 15.8 µM] | max response [11] 3.69% | activity change [12] 1.6% [at 15.8 µM] | cytotoxicity increase [13] -10% [at 15.8 µM] | activity change, negative = cytotoxic [19] 2.09% [at 15.8 µM] | cytotoxicity increase [15] -8.24% [at 15.8 µM]

OCCCCC(O)CO (centres undefined)
inactive: Potency [1] | outcome [16] | outcome [2] | Potency [4] | activity change, positive = activation [5] -0.533% | outcome [17] | Potency [6] | outcome [7] | Potency [8] | Potency [9] | outcome [10] | max response [11] 5.78% | outcome [12] | outcome [13] | outcome [19] | Potency [15]

CCn1ccc(NS(=O)(=O)c2ccc(N)cc2)nc1=O
inactive: Potency [1] | outcome [2] | Potency [3] | Potency [4] | activity change, positive = activation [5] 3.61% [at 42.5 µM] | outcome [17] | Potency [6] | outcome [7] | outcome [18] | Potency [8] | Potency [9] | outcome [10] | max response [11] 5.4% | outcome [12] | outcome [13] | outcome [19] | Potency [15]

C=C(C)C(=O)OCCN(CC)CC
inactive: Potency [1] | outcome [16] | outcome [2] | Potency [3] | outcome [17] | Potency [6] | outcome [7] | outcome [18] | Potency [9] | outcome [10] | max response [11] 2.31% | outcome [12] | outcome [13] | outcome [19] | outcome [14] | Potency [15]

CC(C)(C)c1n[nH]c(=S)n(N)c1=O
inactive: Potency [1] | outcome [16] | outcome [2] | Potency [3] | Potency [4] | activity change, positive = activation [5] -1.28% | outcome [17] | Potency [6] | outcome [7] | Potency [9] | outcome [10] | max response [11] 2.54% | outcome [12] | outcome [13] | outcome [19] | outcome [14] | Potency [15]
